# Measurements reported in PubChem BioAssay AID1376 (SRMLSC, 2008).
# In all, about 220,000 compounds went through this assay and about 530 (0.24%) were called active. Cut-off read from the data, not from the text of the source: active = inhibition above about 13%; inconclusive = no clear call, values can overlap the other calls; inactive = below that. Shown is part of a subset that was picked to be rich in actives. Potency and affinity values are given separately.
# Target: Bifunctional protein GlmU (Mycobacterium tuberculosis (strain ATCC 25618 / H37Rv)) (UniProt P9WMN3)
# Assay: inhibition of mycobacterial GlmU enzyme – biochemical, glucosamine-1-phosphate acetyltransferase (AID 1376);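 note: 0% = complete reaction with vehicle and 100% = reaction without substrate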
# Details: M. tuberculosis GlmU acetyltransferase enzyme assay; stronger effect = higher value;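 tested at 30 µM in the primary screen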
# Sequence of Bifunctional protein GlmU (Mycobacterium tuberculosis (strain ATCC 25618 / H37Rv)) (P9WMN3 whole entry, looked up): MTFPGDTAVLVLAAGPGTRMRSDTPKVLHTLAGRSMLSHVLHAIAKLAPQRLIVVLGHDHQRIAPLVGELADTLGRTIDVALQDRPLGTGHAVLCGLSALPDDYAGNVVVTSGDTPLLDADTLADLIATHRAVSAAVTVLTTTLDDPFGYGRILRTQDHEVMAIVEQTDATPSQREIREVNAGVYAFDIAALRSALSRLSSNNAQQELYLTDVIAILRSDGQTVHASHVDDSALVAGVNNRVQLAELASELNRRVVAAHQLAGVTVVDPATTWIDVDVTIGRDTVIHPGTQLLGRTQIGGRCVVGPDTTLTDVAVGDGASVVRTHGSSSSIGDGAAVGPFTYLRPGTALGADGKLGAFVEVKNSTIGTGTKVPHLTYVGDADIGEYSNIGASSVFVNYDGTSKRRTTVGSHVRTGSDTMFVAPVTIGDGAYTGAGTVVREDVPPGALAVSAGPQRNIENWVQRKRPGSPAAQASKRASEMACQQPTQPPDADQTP
row,SMILES,inhibition
1,Cc1sc2ncnc(OCC(=O)N3CCN(S(=O)(=O)c4ccccc4)CC3)c2c1C,-1.45% (inactive)
2,Cc1ccc(C)n1-c1cccc(C(=O)O)c1,23.5% (active)
3,O=c1oc2ccccc2c2oc3cc(O)c(O)cc3c12,2.91% (inactive)
4,O=C(CN1CCN(c2ccc(Cl)cc2)CC1)NCc1ccccc1,1.83% (inactive)
5,COc1ccc(S(=O)(=O)NCC2CCCN(C(=O)CNC(C)=O)C2)cc1 (configuration not stated),-0.35% (inactive)
6,S=C1NC2(CCS1)Oc1ccccc1C1CC(c3ccccc3)=NN12 (configuration not stated),-6.7% (inactive)
7,Cc1cc(C)c2c(=O)n(CC(=O)N3CCC(N4CCCCC4)CC3)sc2n1,-2.82% (inactive)
8,c1ccc2oc(-c3[nH]ncc3CN3CCSCC3)cc2c1,0.41% (inactive)
9,CN(C)c1nc(-c2ccccc2)nc(-c2ccc(Cl)cc2)c1C#N,-2.64% (inactive)
10,Cc1cccc(-n2c(-c3ccoc3C)n[nH]c2=S)c1,11.9% (inactive)
11,Cc1nn(Cc2ccc([N+](=O)[O-])cc2)c(=O)n1N(C)c1ncc(C(F)(F)F)cc1Cl,13.8% (active)
12,CCC(C)(C)NC(=O)C(c1ccccc1)N(Cc1cccnc1)C(=O)c1csnn1 (configuration not stated),0.49% (inactive)
13,FC(F)(F)c1ccccc1NC(=S)N1CCN(Cc2ccc3c(c2)OCO3)CC1,-0.82% (inactive)
14,Cc1ccc(Sc2cc(NCCCO)c([N+](=O)[O-])c3nonc23)cc1,-0.69% (inactive)
15,O=C(NCCn1cc(SCC(=O)N2CCOCC2)c2ccccc21)c1c(F)cccc1F,7.41% (inactive)
16,O=S(=O)(c1ccccc1)c1cc(O)ccc1O,12.9% (active)
17,O=C(Nc1ccc(N2CCN(C(=O)c3cccs3)CC2)cc1)c1cccnc1,-0.33% (inactive)
18,COc1ccc(C(=O)CSc2n[nH]c(-c3ccco3)n2)cc1,4.52% (inactive)
19,O=C(CSc1nc2ccccc2n1CCc1ccccc1)c1ccc(O)c(O)c1,23.3% (active)
20,O=C(Nc1cccc(S(=O)(=O)N2CCOCC2)c1)c1ccc(Cl)c([N+](=O)[O-])c1,-7.13% (inactive)
21,Cc1cc(C)n(-c2ccc(C(=O)OCC(=O)Nc3ccc(S(=O)(=O)N4CCOCC4)cc3)cc2)n1,12.8% (active)
22,Cc1cc(C)cc(NC(=S)NC(=O)CCN2C(=O)c3ccccc3C2=O)c1,13.3% (active)
23,Cn1c(=O)c2c(nc(SCC(=O)NC34CC5CC(CC(C5)C3)C4)n2C)n(C)c1=O,-0.07% (inactive)
24,O=C(c1ccccc1)N1CCN=C1c1ccccc1,3.08% (inactive)
25,Nc1c(C(=O)N2CCCCC2)sc(=S)n1-c1ccccc1,-0.25% (inactive)
26,O=C1N/C(=C/c2cccn2-c2ccccc2)C(=O)N1Cc1ccc(F)cc1,1.54% (inactive)
27,C/C=C(\C)C(=O)Nc1cccc(C2=NOC3(C2)C[C@H](C(N)=O)N(C(=O)C(c2ccccc2)c2ccccc2)C3)c1 (some centres not stated),4.35% (inactive)
